From PubChem BioAssay (NCI) come the findings set out here.

Experiment in all cases: NCI-60 one-dose screen, 48 h (100 = growth as untreated, 0 = no growth, -100 = all killed)
What all share (conditions): 10 µM unless noted

The test system of assay [1] is SK-MEL-2 melanoma.
Assay [2] relates to EKVX NSCLC.
The test system of assay [3] is SN12C renal.
The test system of assay [4] is UO-31 renal.
The test system of assay [5] is TK-10 renal.
Assay [6] has as its system ACHN renal.
Assay [7] relates to CAKI-1 renal.
In assay [8] the test system is A498 renal.
The subject of assay [9] is CCRF-CEM leukemia.
Assay [10] deals with SR leukemia.
Assay [11] has as its system RPMI-8226 leukemia.
Assay [12] has as its system OVCAR-8 ovarian.
Assay [13] deals with OVCAR-5 ovarian.
The test system of assay [14] is OVCAR-4 ovarian.
Assay [15] concerns SK-OV-3 ovarian.
For assay [16], the system named is IGROV1 ovarian.
The subject of assay [17] is OVCAR-3 ovarian.
Assay [18] deals with HS 578T breast.
The subject of assay [19] is NCI/ADR-RES ovarian.

Molecules are shown by their SMILES. This is part of a sample that, as a whole, favours compounds with a hit. Of some 83,000 tested, about 20% had one in any assay.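 Interpretation: 100, growth as untreated; towards 0, rising growth inhibition; 0, no net growth; 0 to -100, cell death. Compounds scoring below 10 were considered active.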 Unmarked numbers belong to inactive results. Activity calls are given as the source filed them.

As to `O=[N+]([O-])c1ccc(C2CC(c3ccccc3)=Nc3ccccc3S2)cc1` (configuration not stated), the growth in assay [1] was 107%; in [2], 112%; in assay [3], 103%; in [4], 56.4%; in assay [5] it was 148%; in assay [6], 103%. The growth in assay [7] was 93.6%; in assay [8] it was 114%; in [9], 73.2%; in assay [10], 30.9%; in [11] it was -6.89% (active); in [12], 94.9%. Besides, the growth in assay [13] is 113%; in assay [14], 93.5%; in assay [15] it was 100%; in assay [16], 58.7%; in assay [17] it was 83.9%; in [18] it was 93.3%. Besides, the growth in assay [19] is 95.1%.
As for `COc1cc(-c2nc(N3CCN(C)CC3)c3ccccc3n2)cc(OC)c1OC`, the growth was 81.2% in [1]; 67.2% in [2]; 82.6% in [3]; 45% in assay [4]; 94.1% in assay [5]; 47.5% in assay [6]. For the same compound, the growth in [7] was 50.3%; in [8], 21.6%; in assay [9], 99.3%; in assay [10], 48.9%; in assay [11] it was 71.2%; in assay [12], 75.7%. Besides, the growth was 88.5% in assay [13]; 55.9% in [14]; 68.4% in assay [15]; 62.5% in [16]; 3.18% (active) in assay [17]; 41.1% in assay [18]. In assay [19], the growth is 10.3%.
For the compound `CNC(=O)c1cc(Oc2ccc3nc(Nc4ccc(Cl)c(C(F)(F)F)c4)ccc3c2)ccn1`, the growth in assay [1] is 75.9%; in assay [2] it was 62.6%; in assay [3], 71.1%; in [4], 57.8%; in [5], 54.5%; in assay [6] it was 49.4%. In addition, the growth in assay [7] was 92.7%; in assay [8], 61.8%; in [9], 42.2%; in assay [10], 30%; in assay [11], 53.8%; in [12], 58.4%. Moreover, the growth in assay [13] is 91.8%; in assay [14] it was 56.3%; in assay [15], 93.3%; in [16] it was 83.8%; in [17], 61.5%; in [18], 77.8%. Also, the growth in assay [19] was 65.5%.
Consider `CC(=O)n1c(-c2ccc(Cl)cc2)nc2c(c1=O)C(c1ccc(Cl)cc1)c1sc3c(Cl)cccc3c1O2` (configuration not stated), for which the growth in [1] is 7.32% (active); in [2], 32.9%; in assay [3], -0.0627% (active); in assay [4], 15.6%; in [5], -7.43% (active); in assay [6] it was 23.4%. Also, the growth is 7.82% (active) in assay [7]; 3.79% (active) in [8]; -4.47% (active) in [9]; -14.9% (active) in [10]; 0.984% (active) in assay [11]; -31.5% (active) in [12]. For the same compound, the growth in assay [13] was -3.95% (active); in assay [14], 17.3%; in [15], -2.53% (active); in assay [16], 13.2%; in [17], -50.4% (active); in assay [18], -9.23% (active). Moreover, the growth in assay [19] is -17.2% (active).
For the compound `Cc1cc(Cl)nc(NCc2cc(Nc3ccnc4cc(Cl)ccc34)ccc2F)n1`, the growth in assay [1] was 77.1%; in assay [2], 68.1%; in [3], 52.8%; in assay [4] it was 44%; in assay [5] it was 67.1%; in assay [6], 76.1%. For the same compound, the growth in assay [7] is 75.3%; in [8], 63.3%; in assay [9], 28.9%; in assay [10], -7.84% (active); in assay [11] it was 33.1%; in assay [12], 50.6%. Further, the growth is 107% in [13]; 9.24% (active) in [14]; 85.1% in assay [15]; 64.7% in [16]; 53.4% in assay [17]; 66.7% in [18]. Also, the growth in assay [19] was 50.3%.
For the compound `O=C(NCCCNc1cc(-c2cn(-c3ccccc3)nc2-c2cccc(O)c2)ccn1)c1ccccc1`, the growth was 26.8% in assay [1]; 47.6% in assay [2]; 61.1% in assay [3]; 22.6% in [4]; 67.3% in [5]; 45.8% in assay [6]. Besides, the growth in [7] was 37.3%; in assay [8], 31.1%; in assay [9], 36.6%; in assay [10] it was -25.8% (active); in [11] it was -7.45% (active); in [12], 27.5%. Also, the growth in [13] is 63.3%; in assay [14], 38.1%; in [15], 37.7%; in assay [16], 50.8%; in assay [17] it was 45.8%; in assay [18] it was -6.38% (active). In addition, the growth in [19] is 25.8%.
For `COc1ccc(-c2nc3c(c(=O)n2C(C)=O)C(c2ccc(Cl)cc2)c2sc4c(Cl)cccc4c2O3)cc1` (configuration not stated), the growth in assay [1] was -11.5% (active); in assay [2] it was 24.6%; in assay [3], -35.1% (active); in assay [4], 6.4% (active); in assay [5], -35.6% (active); in assay [6], 8.98% (active). Also, the growth in [7] was -6.4% (active); in [8] it was -2.79% (active); in assay [9], -3.94% (active); in [10] it was -11.7% (active); in assay [11], 2.22% (active); in assay [12], -23% (active). Moreover, the growth in assay [13] was -13.8% (active); in assay [14] it was 24.4%; in assay [15], -22.6% (active); in assay [16], 12.5%; in [17], -71.4% (active); in assay [18], -15.6% (active). Further, the growth in assay [19] is -4.4% (active).
As to `CCN(CC)CCCCCCNc1cc(OC)c(Cl)c2cccnc12`, the growth was 92.4% in assay [1]; 85.6% in assay [2]; 67.7% in [3]; 51.8% in assay [4]; 85.3% in assay [5]; 82.5% in assay [6]. The growth in [7] is 84.6%; in assay [8] it was 45.3%; in assay [9], 84.7%; in assay [10], 42.2%; in assay [11], 75.3%; in [12], 84.9%. Further, the growth was 83% in [13]; 73.6% in [14]; 92.5% in [15]; 86.6% in [16]; 66.9% in assay [17]; 58.8% in assay [18]. Further, the growth in assay [19] was 79.3%.
